We go through twelve molecules from PubChem BioAssay (NCI).

Some test systems named below: SR leukemia; RPMI-8226 leukemia; OVCAR-8 ovarian; OVCAR-5 ovarian; OVCAR-4 ovarian; SK-OV-3 ovarian; IGROV1 ovarian; OVCAR-3 ovarian; HS 578T breast; NCI/ADR-RES ovarian; T-47D breast; BT-549 breast; MDA-MB-435 melanoma; SW-620 colon; MCF7 breast; HCT-116 colon; HCC-2998 colon; KM12 colon.
Common to all, as to experiment: NCI-60 one-dose screen, 48 h (100 = growth as untreated, 0 = no growth, -100 = all killed)
Holding throughout (details): 10 µM unless noted

This is part of a sample that, as a whole, favours compounds with a hit. Of some 83,000 tested, about 20% had one in any assay.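 Cells were grown in 96-well plates and exposed to the test compound at a single concentration for 48 hours; results are reported as percent growth, with values below 10 considered active.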 A number with no mark means an inactive call. Active and inactive are the calls of the source.

For `CCN(CC)S(=O)(=O)c1ccc(S(=O)(=O)N2CCC[C@@H](C(=O)N3CCN(C(=O)OC(C)(C)C)CC3)C2)cc1`, the growth was 31.7% in the assay on SR leukemia; 53.7% with RPMI-8226 leukemia; 63.3% in the assay on OVCAR-8 ovarian; 102% in the assay on OVCAR-5 ovarian; 26.1% in the assay on OVCAR-4 ovarian; 90.5% with SK-OV-3 ovarian. Further, the growth in the assay with IGROV1 ovarian is 86.1%; with OVCAR-3 ovarian it was 73.5%; in the assay on HS 578T breast it was 87.2%; in the assay with NCI/ADR-RES ovarian, 62%; in the assay with T-47D breast, 44.5%; in the assay with BT-549 breast, 61.5%. For the same molecule, the growth is 60.6% with MDA-MB-435 melanoma; 80.4% in the assay with SW-620 colon; 49.3% in the assay with MCF7 breast; 54.1% in the assay with HCT-116 colon; 89.6% in the assay with HCC-2998 colon; 76.9% in the assay with KM12 colon.
`C=CCN=C(N)SCCCCCCSC(N)=NCC=C`: the growth was 93.7% with SR leukemia; 94% in the assay with RPMI-8226 leukemia; 94.6% with OVCAR-8 ovarian; 97.5% in the assay with OVCAR-5 ovarian; 109% with OVCAR-4 ovarian; 70.4% in the assay on SK-OV-3 ovarian. In addition, the growth in the assay on IGROV1 ovarian is 103%; in the assay on OVCAR-3 ovarian, 95.9%; with HS 578T breast, 92.2%; in the assay with NCI/ADR-RES ovarian, 104%; in the assay on T-47D breast, 55.9%; in the assay with BT-549 breast it was 84.9%. In addition, the growth in the assay on MDA-MB-435 melanoma is 99.3%; in the assay with SW-620 colon, 94.7%; in the assay on MCF7 breast, 90.9%; in the assay on HCT-116 colon, 75.5%; in the assay with HCC-2998 colon it was 93.1%; in the assay on KM12 colon, 97.5%.
As for `O=C(CSc1nc2ccc([N+](=O)[O-])cc2[nH]1)Nc1cccc([N+](=O)[O-])c1`, the growth is 41.1% with SR leukemia; 11.9% in the assay with RPMI-8226 leukemia; 60% in the assay on OVCAR-8 ovarian; 82.6% in the assay with OVCAR-5 ovarian; 28.7% with OVCAR-4 ovarian; 55.8% with SK-OV-3 ovarian. In addition, the growth was 59.1% in the assay on IGROV1 ovarian; 38.9% in the assay on OVCAR-3 ovarian; 66.9% in the assay on HS 578T breast; 66.9% in the assay on NCI/ADR-RES ovarian; 16.2% in the assay with T-47D breast; 59% in the assay on BT-549 breast. For the same molecule, the growth is 43.8% in the assay with MDA-MB-435 melanoma; 73.8% in the assay on SW-620 colon; 52.8% in the assay with MCF7 breast; 33.6% in the assay with HCT-116 colon; 62.9% in the assay with HCC-2998 colon; 57.4% with KM12 colon.
As to `Cc1cc2nc3c4ccccc4n(CCN(C)C)c3nc2cc1C`, the growth in the assay on SR leukemia is 4.17% (active); with RPMI-8226 leukemia, -19.7% (active); in the assay with OVCAR-8 ovarian, 6.84% (active); with OVCAR-5 ovarian, 15.6%; in the assay with OVCAR-4 ovarian, -1.33% (active); in the assay on SK-OV-3 ovarian, 13.3%. Moreover, the growth was 5.07% (active) with IGROV1 ovarian; 18% with OVCAR-3 ovarian; 3.81% (active) in the assay on HS 578T breast; 6.55% (active) with NCI/ADR-RES ovarian; 32.2% in the assay with T-47D breast; 53.1% in the assay on BT-549 breast. The growth in the assay with MDA-MB-435 melanoma was 8.26% (active); in the assay on SW-620 colon it was -30.8% (active); with MCF7 breast it was -0.456% (active); in the assay on HCT-116 colon, 7.19% (active); with HCC-2998 colon, 22.1%; in the assay with KM12 colon it was 17.4%.
`COc1ccc(NC(=O)c2sc3nc4c(cc3c2N)CCCC4)cc1`: the growth with SR leukemia was 1.36% (active); with RPMI-8226 leukemia, 14.8%; in the assay with OVCAR-8 ovarian, 25.5%; in the assay on OVCAR-5 ovarian it was 78.8%; in the assay with OVCAR-4 ovarian, 57.3%; in the assay on SK-OV-3 ovarian it was 39.4%. Moreover, the growth in the assay with IGROV1 ovarian was 53.8%; with OVCAR-3 ovarian, 11.1%; in the assay with HS 578T breast, 43.4%; in the assay on NCI/ADR-RES ovarian it was 5.47% (active); in the assay on T-47D breast, 32.4%; in the assay on BT-549 breast, 51.3%. Besides, the growth in the assay with MDA-MB-435 melanoma was -20.9% (active); in the assay with SW-620 colon it was 36.7%; with MCF7 breast, 19.2%; in the assay on HCT-116 colon, 30.3%; in the assay on HCC-2998 colon, 52.8%; in the assay with KM12 colon it was 25.8%.
As for `C=C1C(=O)O[C@H]2[C@H]1CC/C(COC(=O)/C=C\C(=O)NCc1ccc(Cn3c(=O)sn(-c4ccccc4)c3=O)cc1)=C\CC[C@@]1(C)O[C@@H]21`, the growth with SR leukemia was 72.4%; with RPMI-8226 leukemia, 40.5%; in the assay with OVCAR-8 ovarian it was 91.2%; in the assay on OVCAR-5 ovarian it was 98.3%; with OVCAR-4 ovarian it was 85%; with SK-OV-3 ovarian, 108%. For the same molecule, the growth is 77.4% with IGROV1 ovarian; 39.5% with OVCAR-3 ovarian; 90.3% in the assay on HS 578T breast; 111% with NCI/ADR-RES ovarian; 67.9% in the assay with T-47D breast; 93.5% with BT-549 breast. In addition, the growth in the assay on MDA-MB-435 melanoma was 67.7%; with SW-620 colon it was 19.9%; in the assay with MCF7 breast it was 53.7%; with HCT-116 colon, 33.6%; in the assay on HCC-2998 colon, 105%; with KM12 colon, 106%.
As for `O=c1[nH]c(-c2ccc(Cl)cc2)cn1-c1ccc(-n2cc(-c3ccc(Cl)cc3)[nH]c2=O)cc1`, the growth was 98% in the assay on SR leukemia; 123% with RPMI-8226 leukemia; 92% in the assay with OVCAR-8 ovarian; 104% with OVCAR-5 ovarian; 98.5% with OVCAR-4 ovarian; 97.5% in the assay on SK-OV-3 ovarian. In addition, the growth with IGROV1 ovarian was 102%; with OVCAR-3 ovarian it was 109%; with HS 578T breast, 102%; in the assay with NCI/ADR-RES ovarian, 108%; in the assay with T-47D breast, 89.1%; in the assay on BT-549 breast, 110%. Moreover, the growth in the assay on MDA-MB-435 melanoma is 98.8%; in the assay on SW-620 colon, 102%; with MCF7 breast, 99.8%; with HCT-116 colon, 101%; in the assay with HCC-2998 colon, 106%; in the assay with KM12 colon it was 106%.
On to `FC(F)(F)c1[nH]ncc1-c1nc2c(N3CCCCC3)cc3[nH]ncc3c2c2c1CCCC2`, for which the growth in the assay with SR leukemia was -4.82% (active); with RPMI-8226 leukemia, -6.13% (active); with OVCAR-8 ovarian, 7.14% (active); in the assay on OVCAR-5 ovarian, 6.62% (active); in the assay on OVCAR-4 ovarian, 24.3%; with SK-OV-3 ovarian it was -25% (active). Also, the growth with IGROV1 ovarian is -8.41% (active); in the assay on OVCAR-3 ovarian it was -2.67% (active); with HS 578T breast, -11.8% (active); with NCI/ADR-RES ovarian it was 44.8%; in the assay with T-47D breast, -4.06% (active); in the assay on BT-549 breast, -52.7% (active). For the same molecule, the growth in the assay on MDA-MB-435 melanoma was 10.8%; in the assay with SW-620 colon, 6.31% (active); with MCF7 breast, 3.33% (active); in the assay with HCT-116 colon it was 3.74% (active); in the assay on HCC-2998 colon it was -8.43% (active); with KM12 colon it was 11.1%.
Regarding `CC(=O)c1cc(-c2ccccc2N)n(-c2ccc3c(c2)OCO3)c1C`, the growth in the assay with SR leukemia is 14%; in the assay with RPMI-8226 leukemia, 19.8%; in the assay on OVCAR-8 ovarian, 18.7%; with OVCAR-5 ovarian it was 30%; with OVCAR-4 ovarian, 48.3%; in the assay with SK-OV-3 ovarian, 33.7%. Besides, the growth in the assay on IGROV1 ovarian is 22%; in the assay with OVCAR-3 ovarian, 5.55% (active); in the assay on HS 578T breast, 32.6%; with NCI/ADR-RES ovarian, 13.1%; in the assay on T-47D breast, 71%; with BT-549 breast, 1.13% (active). The growth is -43.6% (active) in the assay on MDA-MB-435 melanoma; 29.2% in the assay with SW-620 colon; 14.8% with MCF7 breast; 6.22% (active) with HCT-116 colon; 15.8% in the assay with HCC-2998 colon; 5.16% (active) in the assay with KM12 colon.
`Cc1ccc(Nc2nc(-c3ccc(F)cc3)c(C#N)c(=O)n2C)cc1`: the growth was 62.3% in the assay on SR leukemia; 89.4% with RPMI-8226 leukemia; 67.3% in the assay with OVCAR-8 ovarian; 63.4% with OVCAR-5 ovarian; 51% with OVCAR-4 ovarian; 60.1% in the assay with SK-OV-3 ovarian. For the same molecule, the growth in the assay on IGROV1 ovarian is 67.5%; in the assay on OVCAR-3 ovarian, 61.5%; in the assay with HS 578T breast, 44.8%; with NCI/ADR-RES ovarian, 76.2%; in the assay with T-47D breast it was 35.5%; with BT-549 breast, 52.8%. The growth in the assay on MDA-MB-435 melanoma was 74.7%; with SW-620 colon, 68.9%; in the assay on MCF7 breast it was 56.1%; with HCT-116 colon, 53.4%; in the assay with HCC-2998 colon, 86.2%; in the assay with KM12 colon, 87.7%.
In the case of `Nc1n[nH]c2ccc([C@@H]3Nc4cc5[nH]ncc5cc4[C@H]4C5CCC(C5)[C@@H]34)cc12` (stereo partly specified), the growth was 20% in the assay with SR leukemia; 5.15% (active) in the assay on RPMI-8226 leukemia; 29.7% in the assay with OVCAR-8 ovarian; 31.2% in the assay on OVCAR-5 ovarian; 43.3% in the assay on OVCAR-4 ovarian; 52.8% in the assay on SK-OV-3 ovarian. The growth in the assay with IGROV1 ovarian is 22.7%; with OVCAR-3 ovarian, -27.6% (active); in the assay on HS 578T breast it was 32%; in the assay with NCI/ADR-RES ovarian, 21.6%; with T-47D breast, 51.9%; with BT-549 breast it was 11.3%. Moreover, the growth is -41.2% (active) in the assay on MDA-MB-435 melanoma; 21.6% with SW-620 colon; 12.3% in the assay with MCF7 breast; 8.92% (active) in the assay on HCT-116 colon; 18.1% in the assay on HCC-2998 colon; 15.6% in the assay with KM12 colon.
Turning to `CCN1C(=O)N(CC)C2C1NN=c1s/c(=C3\C(=O)N(CCc4ccccc4)c4ccccc43)c(=O)n12` (stereo unspecified), the growth in the assay on SR leukemia is 10.7%; in the assay on RPMI-8226 leukemia, 8.77% (active); in the assay with OVCAR-8 ovarian it was 13.5%; in the assay on OVCAR-5 ovarian it was 20.6%; in the assay with OVCAR-4 ovarian, 38.3%; in the assay with SK-OV-3 ovarian, 32.3%. The growth in the assay with IGROV1 ovarian is 18.9%; in the assay on OVCAR-3 ovarian, -16.9% (active); in the assay with HS 578T breast, 5.14% (active); with NCI/ADR-RES ovarian it was -9.34% (active); in the assay with T-47D breast, 44.4%; in the assay on BT-549 breast, 14.2%. The growth with MDA-MB-435 melanoma was -40.9% (active); in the assay with SW-620 colon, 23.1%; in the assay with MCF7 breast, 11.6%; in the assay on HCT-116 colon, 2.18% (active); in the assay on HCC-2998 colon it was 13.2%; in the assay with KM12 colon, 13.9%.
